Hits are enriched below; roughly 1.1% of the tested compounds scored in any of these assays.
NCOA2 inhibitor – inhibition of GAL4-SRC2 driven luciferase reporter, primary screen, SRC2 inhibitor project, cell-based, luminescence | actives 0.17% (n = 370,000) | HEK293 GAL4-SRC2 luciferase reporter | inhibition, % at 9 µM | Nuclear receptor coactivator 2 (Homo sapiens), Q15596;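 active means inhibition above the mean inhibition of all tested compounds plus 3 SD, set per campaign, cut at about 52% in these data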;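 further: 0% = DMSO treated cells and 100% = cells given Gossypol at 36 µM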
SRC1 inh – SRC1 coactivator transcriptional activity inhibitors, primary screen, cell-based, luminescence | actives 0.12% (n = 360,000) | inhibition, % at 3.6 µM | AID 588354, 2011 | Nuclear receptor coactivator 1 (Homo sapiens), Q15788 | HEK293 GAL4-SRC1 luciferase reporter;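 active means inhibition above the campaign mean plus 3 SD, with each screening campaign given its own cutoff, cut at about 60% in these data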;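 further: 0% = DMSO treated cells and 100% = gossypol at 36 µM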
NCOA3 inh – SRC3 coactivator transcriptional activity inhibitors, primary screen, cell-based, luminescence; Nuclear receptor coactivator 3 (Homo sapiens), Q9Y6Q9; HEK293 GAL4-SRC3 luciferase reporter; inhibition, % at 3.6 µM; actives 0.17% (n = 360,000);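 active means inhibition above a per-campaign cutoff, the mean of all compounds plus 3 SD, cut at about 60% in these data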;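 further: 0% = DMSO-treated cells and 100% = gossypol-treated cells at 36 µM; higher means less SRC3-driven luciferase light from the GAL4 reporter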
NR2F2 inh – NR2F2 transcriptional activity inhibitors, primary screen, cell-based, luciferase reporter, HEK293T, luminescence. COUP transcription factor 2 (Homo sapiens), P24468. HEK293T NGFI-A luciferase reporter. inhibition, % at 8.6 µM. actives 0.7% (n = 370,000). AID 686940, 2013;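 active means inhibition above a per-plate cutoff, mean inhibition of test wells between control levels plus 3 SD, cut at about 38% in these data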;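 further: cells cotransfected with COUP-TFII expression vector driving the NGFI-A reporter; 0% = median of COUP-TF2 test wells and 100% = reporter-only cells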
GalR3 antagonist – GalR3 antagonists in HEK293 cells, primary screen, cell-based, fluorescence readout. Galanin receptor type 3 (Homo sapiens), O60755. AID 651719, 2012. HEK293 GalR3-CNG cAMP membrane potential fluorescence; galR3 body fused to GalR1 C-terminus. inhibition, % at 3 µM. actives 0.44% (n = 360,000);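 active means inhibition above the screen-wide average plus 3 SD, cut at about 13% in these data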;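 further: forskolin and galanin both at EC90 stimulate the cells; cAMP rise reported by CNG channel membrane potential dye signal; 0% = forskolin plus galanin with DMSO and 100% = forskolin alone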
LRH-1 inv ag – LRH-1 (NR5A2) inverse agonists, primary screen, cell-based, luminescence, HEK293T, StAR-luciferase reporter. Nuclear receptor subfamily 5 group A member 2 (Homo sapiens), O00482. actives 0.13% (n = 360,000). inhibition, % at 3.6 µM. LRH-1 transfected, 24 h;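 active means inhibition above the mean inhibition of all tested compounds plus 3 SD, cut at about 73% in these data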;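 further: 0% = DMSO wells and 100% = reporter-only cells lacking LRH-1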
Target sequence (O00482 whole entry, looked up): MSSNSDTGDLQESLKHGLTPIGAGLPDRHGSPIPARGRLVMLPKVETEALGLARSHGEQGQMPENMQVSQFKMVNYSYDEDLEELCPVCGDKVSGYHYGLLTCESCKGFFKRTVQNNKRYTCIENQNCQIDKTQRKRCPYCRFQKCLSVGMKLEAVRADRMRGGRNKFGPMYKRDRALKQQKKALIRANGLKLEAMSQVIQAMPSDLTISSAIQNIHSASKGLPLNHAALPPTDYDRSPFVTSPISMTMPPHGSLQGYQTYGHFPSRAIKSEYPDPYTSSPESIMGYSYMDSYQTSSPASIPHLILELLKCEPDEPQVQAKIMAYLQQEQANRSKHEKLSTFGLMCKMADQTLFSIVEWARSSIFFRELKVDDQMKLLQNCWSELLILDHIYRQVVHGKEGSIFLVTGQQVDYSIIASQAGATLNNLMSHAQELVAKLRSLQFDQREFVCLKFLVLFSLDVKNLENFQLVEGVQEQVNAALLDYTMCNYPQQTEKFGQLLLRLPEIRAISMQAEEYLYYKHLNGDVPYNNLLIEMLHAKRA
GalR3 conf – GalR3 antagonist hit confirmation, cell-based, fluorescence, triplicate; shares compounds with GalR3 antagonist; HEK293 GalR3 CNG cAMP biosensor, membrane potential fluorescence; galR3 fused to GalR1 carboxy tail; challenged with forskolin and galanin at EC90; AID 652245, 2013; inhibition, % at 3 µM; actives 59% (n = 1,600);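 active means inhibition above the primary screen's cutoff, the mean inhibition of all screened compounds plus 3 SD, cut at about 13% in these data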;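 further: 0% = forskolin plus galanin and 100% = forskolin alone with DMSO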
HEK-CNG parental – nonspecific cAMP agonists in parental HEK-CNG cells, counter-screen for GalR3 antagonist project, cell-based, fluorescence, high throughput | shares compounds with GalR3 antagonist | HEK293-CNG parental cells, cAMP membrane potential fluorescence; normalised: DMSO wells 0%, forskolin wells 100% | activation, % at 3 µM | actives 10% (n = 1,600) | AID 652268, 2013; in the data active means activation above about 1.3%
The depositor's hits bear a star; . = not tested or not shown.

SMILES	NCOA2 inhibitor	SRC1 inh	NCOA3 inh	NR2F2 inh	GalR3 antagonist	LRH-1 inv ag	GalR3 conf	HEK-CNG parental
Cc1cccc(N2CC(C(=O)Nc3ccc(S(=O)(=O)N4CCOCC4)cc3)CC2=O)c1C (stereo not drawn)	-13	-5	-3	6	-6	9	.	.
CC(=O)COc1ccc2cc(-c3ccccc3)c(=O)oc2c1	-102	-112	-114	-46	-12	-74	.	.
CCOC(=O)Cn1nnnc1C(CC)N(Cc1cccs1)Cc1cc2cc(C)ccc2[nH]c1=O (stereo not drawn)	-2	-9	18	18	0	1	.	.
CCC(C)c1ccc(NC(=O)COC(=O)c2nc3nccc(C)n3n2)cc1 (stereo not drawn)	-14	-9	13	-13	15*	-17	14*	0
C=C1CC(COc2ccc3c(C)c(Cl)c(=O)oc3c2)(c2ccccc2)OC1=O (stereo not drawn)	-150	-142	-60	-22	37*	29	18*	2.9*
O=C(CSc1nnc(-c2cccs2)o1)Nc1cccc2ccccc12	-18	.	.	-21	.	.	.	.
O=C(Cn1nc(-c2ccccc2)c2ccccc2c1=O)Nc1ccc(O)cc1	4	-44	6	-12	14*	7	1	-1
COc1ccc(C(CNc2ncnc3sccc23)N(C)C)cc1OC (stereo not drawn)	-21	-22	3	-6	-9	15	.	.
Cc1ccc(S(=O)(=O)n2c3ccc(Cl)cc3c3nc(C)sc32)cc1	10	8	-3	-4	.	3	2	0
CC(C)(C)c1ccc(-c2nnc(SCC(=O)c3ccc4ccccc4c3)n2-c2ccc(Cl)cc2)cc1	-51	.	.	10	.	.	.	.
Cn1c(SCC(=O)NC2CC2)nnc1-c1cccs1	1	-2	-11	-5	14*	4	7	0
COc1ccc(CSc2nnc(SCC(=O)Nc3ccccc3-c3ccccc3)s2)cc1	14	.	.	25	.	.	.	.
N#Cc1c(N)nc(SCc2ccncc2)c(C#N)c1-c1cccs1	-5	-4	22	-4	75*	16	91*	1
O=C(CC1C=CCC1)OCCN1CCN(C2CN(Cc3cn(Cc4ccccc4Cl)nn3)S(=O)(=O)C2)CC1 (stereo not drawn)	1	.	.	14	.	.	.	.
CC(C)CC(O)(CC(C)C)c1cn(C(=O)N(c2ccccc2)c2ccccc2)nn1	.	.	.	-2	.	.	.	.
COc1cc(-c2cnc3c(NC=O)cc(-c4ccccc4Cl)cn23)cc(OC)c1OC	8	-32	9	-87	19*	43	26*	1.6*
C=CC[n+]1c(-c2ccc(OC)cc2)csc1NNC(=O)Nc1ccccc1	-39	-60	-56	8	-10	-29	.	.
Cn1c(=O)c2c(nc(NCCCN3CCOCC3)n2Cc2ccc(Cl)c(Cl)c2)n(C)c1=O	-37	.	.	-12	10	.	.	.
N#Cc1ccc(OC[C@@H](O)CN2CCC(C(O)(c3ccccc3)c3ccccc3)CC2)cc1F	22	.	.	-1	.	.	.	.
O=C(CSc1nnc(-c2cccs2)o1)c1cccc([N+](=O)[O-])c1	1	.	.	0	.	.	.	.
Cc1ccc(S(=O)(=O)N2CCOCC2)cc1C(=O)N1CCN(S(=O)(=O)c2cccs2)CC1	-38	11	9	-4	13*	1	0	0
CCOC(=O)C1(CCOc2ccccc2)CCN(Cc2ccc(OC)c(COC)c2)CC1	13	12	25	24	13*	18	64*	3.5*
CS(=O)(=O)N1CCN(c2ccc([N+](=O)[O-])cc2C(F)(F)F)CC1	-17	1	18	0	18*	19	14*	0
N#CCC[C@@H]1CC[C@]2(CCCN(C(=O)C3CCCCC3)C2)O1	-3	.	.	-15	.	.	.	.
